The whole screen tested about 2,400 compounds, of which about 1,400 (58%) were called active.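 Rule for the calls: active = inhibition of 30% or more at any tested dose; inconclusive = primary hits over the limit that were never retested; inactive = the rest.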 The set was probably picked from earlier hits. The list shows a part of the results.
Test: coupled detection enzyme interference, dose response, artefact control for MgcRacGAP inhibitor project, biochemical, coupled enzyme counter-screen (AID 624351);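 note: signal is the ADP detection kit reading of free GDP without any GAP enzyme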;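 for inhibition: 0% = median positive control wells and 100% = median negative control wells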
Conditions: ADP Hunter coupled enzyme counter-screen, fluorescence, no MgcRacGAP; series mostly up to 80 µM; inhibition: at the top concentration

SMILES | inhibition | IC50
Cc1ccc(-c2cc(C(=O)N3CCN(c4ccc(O)cc4)CC3)c3ccccc3n2)cc1 |  | 83.4 µM (active)
CC(=O)Nc1ccc(OC(=O)Cc2ccc(Cl)cc2)cc1 | 1.69% (inactive) | 
O=C1C(=C(I)I)c2ccccc2-c2ccccc21 | 0.01% (inactive) | 
O=C(O)c1ccc(S(=O)(=O)c2ccc3c(c2)C(=O)N(NC(=O)c2cccnc2)C3=O)cc1 | 2.35% (inactive) | 
Cc1ccnc(Nc2nc(-c3ccc(O)c(O)c3)cs2)c1 |  | 61 µM (active)
O=C(C[n+]1ccccc1)N/N=C/c1ccc(O)cc1 |  | 81.2 µM (active)
CC(C)(C)c1cc(Cl)ccc1OCCOCCN1CCCC1 | 18.9% (inactive) | 
Cn1c(=O)c2c([nH]c(=S)n2CCCc2ccccc2)n(C)c1=O |  | 11.4 µM (active)
O=C(NC(=S)N1CCN(c2ccc(O)cc2)CC1)c1ccco1 |  | 38.7 µM (active)
Nc1nn2c(-c3ccccc3)cc(=O)[nH]c2c1N=Nc1ccc(O)cc1 |  | 70.9 µM (active)
O=C(Cc1coc2cc(O)ccc12)N1CCN(S(=O)(=O)c2ccc(Br)cc2)CC1 |  | 21.6 µM (active)
COc1ccc(/C=N/NC(=O)c2cc[n+]([O-])cc2)cc1O |  | 35.3 µM (active)
COc1cc(/C=N/Nc2nn3cnnc3c3ccccc23)ccc1O |  | 58.4 µM (active)
Cc1ccc(NC(=O)CCNCc2ccco2)cc1S(=O)(=O)N(C)C | 17.8% (inactive) | 
O=C(C1=C(O)C(=O)N(c2nc3ccc(Cl)cc3s2)C1c1ccco1)c1ccco1 (stereo not drawn) | 4.28% (inactive) | 
CC(C)N(CCNCC(O)COc1ccc(C(C)(C)c2ccccc2)cc1)C(C)C (stereo not drawn) | 17.9% (inactive) | 
CS(=O)(=O)C1=NSC2=NC(=O)/C(=C\c3ccc(OC(=O)c4ccco4)c(Br)c3)C(=N)N21 | 5.54% (inactive) | 
COc1cc(OC)cc(C(=O)N2CCN(Cc3ccccc3Br)CC2)c1 | 13.3% (inactive) | 
CCC(C)n1c(=S)[nH]c2c(sc3ccc([N+](=O)[O-])cc32)c1=O (stereo not drawn) |  | 58.8 µM (active)
COC(=O)c1ccc(NC(=S)Nc2ccc(O)cc2)cc1 |  | 68.1 µM (active)
COc1cc(/C=C2/SC(=S)N(c3c(C)n(C)n(-c4ccccc4)c3=O)C2=O)ccc1O |  | 48.2 µM (active)
Oc1ccc(/C=N/NC(=S)Nc2cccnc2)c(O)c1 |  | 37.9 µM (active)
CC1N(C)c2cccc3cccc(c23)N1C |  | 21 µM (active)
O=C(c1ccco1)N1CCN(Cc2cccc([N+](=O)[O-])c2)CC1 | 18% (inactive) | 
CCCCN(C)CCNC(=O)CSCc1ccc(C)cc1 | 15.9% (inactive) | 
C/C=C/c1ccc(OCCCCN(C)Cc2ccccc2)c(OC)c1 | -10.9% (inactive) | 

SMILES | inhibition | IC50
O=C(NC(=S)Nc1ccc(O)cc1)C1CCCC1 |  | 31.8 µM (active)
COc1ccc(CNc2ccc(N3CCN(C(C)=O)CC3)cc2)cc1OC |  | 15.1 µM (active)
COc1cc(/C=N/NC(=O)c2ccc(-n3cccc3)cc2)ccc1O |  | 22.3 µM (active)
CCOc1cc(/C=C2\C(=O)N(Cc3ccco3)C(C)=C2C(=O)OC)ccc1O |  | 68.7 µM (active)
Nc1ccc(N2CCCCC2)c(Cl)c1 |  | 37.9 µM (active)
COc1cccc(OC)c1OCCNC(C)(C)C | 8.19% (inactive) | 
O=C(Cn1sc2ccccc2c1=O)Nc1ccc(F)cc1 | 6.79% (inactive) | 
CN(C)c1nc(Oc2ccc(/C=N/O)cc2)nc(N(C)C)n1 | 4.75% (inactive) | 
Nc1nc2cc(S(=O)(=O)NC3=NCCCCC3)ccc2s1 | 1.02% (inactive) | 
CC(=O)N1CCN(c2ccc(Nc3ncnc4c3oc3ccccc34)cc2)CC1 |  | 42.5 µM (active)
Cc1cc(C)c(C)c(OCCNCc2ccccc2)c1 | 20.3% (inactive) | 
CCOc1ccc(C2NC(=O)C(C#N)=C(S)N2c2ccc(OC)cc2)cc1OC (stereo not drawn) | 2.78% (inactive) | 
Cc1nc2ccccc2nc1N/N=C/c1ccc(O)cc1 |  | 30.5 µM (active)
CCn1c(=S)[nH]c2c(=O)n(C)c(=O)n(C)c21 |  | 18.9 µM (active)
COc1cc(CN2CCN(c3ccccc3F)CC2)cc(OC)c1O | 18.1% (inactive) | 
O=C(O)c1ccc2nc(-c3ccco3)c(-c3ccco3)nc2c1 | -6% (inactive) | 
O=c1c(O)c(-c2ccc(O)cc2)oc2cc(O)cc(O)c12 |  | 34.5 µM (active)
COC1=C(Nc2ccc(O)cc2)C(=O)c2ccccc2C1=O |  | 30.7 µM (active)
COC(=O)c1[nH]c2cc(OC)c(OC)cc2c1NC(=O)Oc1ccccc1 |  | 19.5 µM (active)
Nc1cc(Cc2ccccc2)ccc1O |  | 24.1 µM (active)
Cc1ccccc1C(=O)Nc1ccc(N2CCCC2)cc1 |  | 70.8 µM (active)
Cc1cccc(CN2CCN(Cc3ccco3)CC2)c1 | 5.3% (inactive) | 
COc1cc(/C=N/NC(=O)C(=O)Nc2ccccn2)ccc1O |  | 27.8 µM (active)
Cc1ccc(C2=NN=C(NC(=O)CSc3nncn3C)SC2)cc1 | 8.11% (inactive) | 
COc1cc(/C=N/NC(=O)CNC(=O)c2ccc3c(c2)OCCO3)ccc1O |  | 58.4 µM (active)
Cc1ccc(-n2sc3ccccc3c2=O)cc1 | 10.3% (inactive) | 

SMILES | inhibition | IC50
CC1=C(C)CS(=O)N(S(=O)(=O)c2ccc(Cl)cc2)C1 (stereo not drawn) | -1.25% (inactive) | 
COc1ccc2c(c1OC)C(=O)OC2CC(=O)c1ccc(O)c(O)c1 (stereo not drawn) |  | 58.7 µM (active)
CCn1c(=O)c2c3c(sc2n2c(=S)[nH]nc12)CCC3 |  | 25 µM (active)
CC(=O)N1CCN(c2ccc(NCc3cccc(C)c3)cc2)CC1 |  | 7.75 µM (active)
Cc1ccc(-c2ccc(/C=C3\C(=O)ON=C3c3ccccc3)o2)c([N+](=O)[O-])c1 | 3.06% (inactive) | 
CCOc1ccc(C(=O)NC(=S)Nc2ccc(N3CCCCC3)cc2)cc1[N+](=O)[O-] | 20% (inactive) | 
CCn1nc(NS(=O)(=O)c2ccccc2[N+](=O)[O-])c2cc3ccc(C)cc3nc21 | 7.55% (inactive) | 
COc1cccc(CN2CCN(Cc3cccc(Oc4ccccc4)c3)CC2)c1OC | 6.39% (inactive) | 
Oc1ccc(/C=N/Nc2cc(N3CCOCC3)nc(N3CCOCC3)n2)cc1O |  | 75.5 µM (active)
COc1cc(/C=C/C(=O)OCC(=O)NCC2CCCCC2)ccc1O |  | 35.4 µM (active)
COc1ccc(OC(=O)C2CC(=O)N(c3ccc(C)cc3)C2)cc1 (stereo not drawn) | 13.7% (inactive) | 
COc1ccc(Nc2ccc3ccccc3c2)cc1 |  | 66.9 µM (active)
COc1cccc(OC)c1NC(=O)CN1CCN(C)CC1 | 25.3% (inactive) | 
O=C(c1cccc(Cl)c1)N1CCN(C2CCCCC2)CC1 | 15.2% (inactive) | 
O=C(/C=C/c1ccc(O)c(O)c1)c1ccc(S(=O)(=O)N2CCCCCC2)cc1 | 29.4% (inactive) | 
Clc1cc(Br)ccc1OCCOCCN1CCCC1 | 11.4% (inactive) | 
CC(C(=O)Nc1ccc2c(c1)OCO2)N1CCN(C)CC1 (stereo not drawn) | 26.4% (inactive) | 
CC(C)N(c1ccccc1)c1ccc(NC(=S)NCCN(C)C)cc1 | 9.78% (inactive) | 
O=c1c2ccccc2sn1-c1ccccc1F | 25.3% (inactive) | 
Oc1ccc(Br)cc1C=Nc1ccc2[nH]ncc2c1 |  | 48.2 µM (active)
COc1cc(OC)c(CN2CCCN(C)CC2)cc1Br | 21% (inactive) | 
O=C(O)c1c2c(nc3ccccc13)/C(=C/c1ccc(O)cc1)CCC2 |  | 60.2 µM (active)
Nc1sc(-c2ccccc2)c(Cc2ccccc2)c1C(=O)O |  | 70.5 µM (active)
Cc1c(NC(=S)N/N=C/c2ccc(O)cc2)c(=O)n(-c2ccccc2)n1C |  | 68.4 µM (active)
CCOc1cc(/C=N/NC(=O)CCCC(=O)NC2CCCCC2)ccc1O |  | 62.2 µM (active)
Cc1cc(Cl)cc2sc(=S)[nH]c12 |  | 81.5 µM (active)

— PubChem BioAssay AID624351 (Southern Research Specialized Biocontainment Screening …, 2012)
